Experimental data from article PMC7862700, “An all-to-all approach to the identification of sequence-specific readers for epigenetic DNA modifications on cytosine”.

Key:
Assay in all cases: DAPPL (digital affinity profiling via proximity ligation, sequencing); 10 mM Tris-HCl pH 7.5, 50 mM NaCl, 1 mM DTT, 4% glycerol, room temperature, 30 min; GST-TFs on glutathione beads, 16-mer random dsDNA library, 0.1% formaldehyde crosslink after washing; high values mean tight binding
FEV = target: T1, FEV (Homo sapiens, UniProt Q99581 1-238); conditions: protein: recombinant; tags: N-terminal GST; dsDNA, one strand shown
T1 sequence: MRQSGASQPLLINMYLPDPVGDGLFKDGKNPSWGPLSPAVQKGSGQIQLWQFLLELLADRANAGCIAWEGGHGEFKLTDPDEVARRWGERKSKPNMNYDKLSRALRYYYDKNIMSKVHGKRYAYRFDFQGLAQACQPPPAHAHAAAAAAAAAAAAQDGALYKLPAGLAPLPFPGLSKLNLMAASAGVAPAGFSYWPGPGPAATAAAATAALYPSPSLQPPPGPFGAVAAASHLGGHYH
Procedure, shortened: (§1)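 In yeast, human transcription factors were expressed with a GST fusion, then pulled down on glutathione beads and given DNA barcodes. Pooled with a tag-only sample, they were exposed to 200 nmole of a 16-mer random double-stranded DNA library (Tris/NaCl/DTT/glycerol buffer, room temperature, 30 min), washed, crosslinked with 0.1% formaldehyde, proximity-ligated using BsaI/T4 ligase for 1 h at 37 °C, PCR-amplified and read on an Illumina NextSeq500. Each hexamer's frequency of reads for a factor, divided by the matching frequency for the tag-only sample, gives the binding signal.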

ETV5 = ETV5 (Homo sapiens, UniProt P41161 1-510); conditions: protein: recombinant; tags: N-terminal GST; dsDNA, one strand shown
Sequence of ETV5 (P41161 whole entry): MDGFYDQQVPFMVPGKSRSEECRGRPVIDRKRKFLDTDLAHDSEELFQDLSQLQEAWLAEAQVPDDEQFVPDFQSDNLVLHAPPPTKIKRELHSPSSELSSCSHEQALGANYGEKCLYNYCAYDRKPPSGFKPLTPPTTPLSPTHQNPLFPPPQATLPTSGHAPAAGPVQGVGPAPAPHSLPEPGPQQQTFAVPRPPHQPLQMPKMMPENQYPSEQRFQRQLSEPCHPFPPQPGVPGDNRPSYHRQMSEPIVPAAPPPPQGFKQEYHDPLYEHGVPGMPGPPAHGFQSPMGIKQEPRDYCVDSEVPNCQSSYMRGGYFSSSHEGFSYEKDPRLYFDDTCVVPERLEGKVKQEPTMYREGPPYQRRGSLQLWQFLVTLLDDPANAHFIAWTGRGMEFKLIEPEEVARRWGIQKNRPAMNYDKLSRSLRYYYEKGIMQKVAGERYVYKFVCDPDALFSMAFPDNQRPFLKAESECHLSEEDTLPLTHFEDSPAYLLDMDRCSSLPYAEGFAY
Procedure, shortened: as §1

HSF1 = HSF1 (Homo sapiens, UniProt Q00613 1-529); conditions: protein: recombinant; tags: N-terminal GST; chain copies: 3; dsDNA, one strand shown
Sequence of HSF1 (Q00613 whole entry): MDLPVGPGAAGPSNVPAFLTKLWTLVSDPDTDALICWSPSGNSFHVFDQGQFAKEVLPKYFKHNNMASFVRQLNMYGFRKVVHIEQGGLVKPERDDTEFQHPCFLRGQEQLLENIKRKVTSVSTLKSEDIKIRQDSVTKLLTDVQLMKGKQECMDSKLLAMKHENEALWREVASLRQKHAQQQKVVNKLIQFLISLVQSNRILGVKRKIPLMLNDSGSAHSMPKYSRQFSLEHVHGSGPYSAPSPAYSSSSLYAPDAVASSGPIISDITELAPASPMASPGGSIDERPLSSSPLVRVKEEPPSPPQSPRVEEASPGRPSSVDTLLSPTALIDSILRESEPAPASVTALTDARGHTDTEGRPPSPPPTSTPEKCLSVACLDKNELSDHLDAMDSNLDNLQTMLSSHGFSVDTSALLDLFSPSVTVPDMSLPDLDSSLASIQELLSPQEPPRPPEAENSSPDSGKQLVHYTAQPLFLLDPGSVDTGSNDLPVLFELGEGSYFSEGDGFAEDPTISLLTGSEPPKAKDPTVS
Procedure, shortened: as §1

SPIC = target: T2, SPIC (Homo sapiens, UniProt Q8N5J4 1-248); conditions: protein: recombinant; tags: N-terminal GST; dsDNA, one strand shown
T2 sequence: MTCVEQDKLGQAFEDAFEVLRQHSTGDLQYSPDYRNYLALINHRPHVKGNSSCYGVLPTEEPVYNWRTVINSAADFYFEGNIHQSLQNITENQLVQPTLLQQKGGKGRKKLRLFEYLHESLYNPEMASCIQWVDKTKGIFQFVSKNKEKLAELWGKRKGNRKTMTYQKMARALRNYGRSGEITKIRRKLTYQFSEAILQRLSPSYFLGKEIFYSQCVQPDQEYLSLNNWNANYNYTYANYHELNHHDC
Procedure, shortened: as §1

ELF4 = ELF4 (Homo sapiens, UniProt Q99607 1-663); conditions: protein: recombinant; tags: N-terminal GST; dsDNA, one strand shown
Sequence of ELF4 (Q99607 whole entry): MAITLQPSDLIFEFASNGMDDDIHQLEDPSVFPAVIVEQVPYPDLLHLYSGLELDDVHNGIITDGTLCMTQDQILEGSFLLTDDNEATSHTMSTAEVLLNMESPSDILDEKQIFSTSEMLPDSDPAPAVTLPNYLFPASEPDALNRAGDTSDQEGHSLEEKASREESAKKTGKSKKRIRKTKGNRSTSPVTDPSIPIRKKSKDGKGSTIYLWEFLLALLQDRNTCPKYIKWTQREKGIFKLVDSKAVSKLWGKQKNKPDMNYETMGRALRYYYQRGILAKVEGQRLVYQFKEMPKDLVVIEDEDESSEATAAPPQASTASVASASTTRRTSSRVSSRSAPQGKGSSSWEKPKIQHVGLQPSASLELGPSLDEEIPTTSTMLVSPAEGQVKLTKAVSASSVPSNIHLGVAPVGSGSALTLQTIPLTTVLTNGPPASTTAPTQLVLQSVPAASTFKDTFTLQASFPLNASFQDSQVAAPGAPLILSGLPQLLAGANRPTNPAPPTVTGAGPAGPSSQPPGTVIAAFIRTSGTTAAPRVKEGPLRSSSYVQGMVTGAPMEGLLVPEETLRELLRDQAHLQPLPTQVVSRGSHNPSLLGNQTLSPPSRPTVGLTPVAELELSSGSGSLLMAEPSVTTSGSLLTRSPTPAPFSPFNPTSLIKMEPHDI
Procedure, shortened: as §1

ELK4 = target: T3, ELK4 (Homo sapiens, UniProt P28324-2 1-405); conditions: protein: recombinant; tags: N-terminal GST; dsDNA, one strand shown
T3 sequence: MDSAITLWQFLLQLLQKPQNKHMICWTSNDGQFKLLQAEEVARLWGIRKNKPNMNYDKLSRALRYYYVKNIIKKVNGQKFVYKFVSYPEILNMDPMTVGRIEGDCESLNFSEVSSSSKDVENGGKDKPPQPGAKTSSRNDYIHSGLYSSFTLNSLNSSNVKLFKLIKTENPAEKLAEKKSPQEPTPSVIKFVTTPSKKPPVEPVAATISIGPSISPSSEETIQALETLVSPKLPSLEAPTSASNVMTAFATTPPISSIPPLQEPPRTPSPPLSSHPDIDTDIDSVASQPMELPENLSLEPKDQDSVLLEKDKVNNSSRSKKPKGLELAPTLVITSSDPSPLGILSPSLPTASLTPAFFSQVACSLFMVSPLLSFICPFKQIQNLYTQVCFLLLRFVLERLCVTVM
Procedure, shortened: as §1

ETV2 = target: T4, ETV2 (Homo sapiens, UniProt O00321 1-342); conditions: protein: recombinant; tags: N-terminal GST; dsDNA, one strand shown
T4 sequence: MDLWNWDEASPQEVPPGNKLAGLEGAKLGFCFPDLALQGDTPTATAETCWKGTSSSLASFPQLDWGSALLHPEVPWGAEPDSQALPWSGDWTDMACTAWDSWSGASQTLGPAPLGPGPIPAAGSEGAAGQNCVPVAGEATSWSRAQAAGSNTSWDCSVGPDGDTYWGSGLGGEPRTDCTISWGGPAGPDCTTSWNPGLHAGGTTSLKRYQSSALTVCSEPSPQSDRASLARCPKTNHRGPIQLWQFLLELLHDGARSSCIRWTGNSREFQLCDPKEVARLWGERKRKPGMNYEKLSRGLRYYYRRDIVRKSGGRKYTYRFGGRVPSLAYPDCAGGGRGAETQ
Procedure, shortened: as §1

ELF3 = target: T5, ELF3 (Homo sapiens, UniProt P78545 1-371); conditions: protein: recombinant; tags: N-terminal GST; dsDNA, one strand shown
T5 sequence: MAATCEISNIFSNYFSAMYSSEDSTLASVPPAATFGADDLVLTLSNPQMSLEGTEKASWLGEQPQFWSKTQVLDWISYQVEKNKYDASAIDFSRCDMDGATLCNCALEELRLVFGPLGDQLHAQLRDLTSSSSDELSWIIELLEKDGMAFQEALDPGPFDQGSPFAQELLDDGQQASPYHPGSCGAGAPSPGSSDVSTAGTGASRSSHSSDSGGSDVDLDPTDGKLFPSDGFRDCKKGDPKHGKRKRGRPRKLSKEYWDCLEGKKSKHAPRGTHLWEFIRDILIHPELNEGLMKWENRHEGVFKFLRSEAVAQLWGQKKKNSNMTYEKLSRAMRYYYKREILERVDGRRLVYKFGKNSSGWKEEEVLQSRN
Procedure, shortened: as §1

ETV1 = ETV1 (Homo sapiens, UniProt P50549 1-477); conditions: protein: recombinant; tags: N-terminal GST; dsDNA, one strand shown
Sequence of ETV1 (P50549 whole entry): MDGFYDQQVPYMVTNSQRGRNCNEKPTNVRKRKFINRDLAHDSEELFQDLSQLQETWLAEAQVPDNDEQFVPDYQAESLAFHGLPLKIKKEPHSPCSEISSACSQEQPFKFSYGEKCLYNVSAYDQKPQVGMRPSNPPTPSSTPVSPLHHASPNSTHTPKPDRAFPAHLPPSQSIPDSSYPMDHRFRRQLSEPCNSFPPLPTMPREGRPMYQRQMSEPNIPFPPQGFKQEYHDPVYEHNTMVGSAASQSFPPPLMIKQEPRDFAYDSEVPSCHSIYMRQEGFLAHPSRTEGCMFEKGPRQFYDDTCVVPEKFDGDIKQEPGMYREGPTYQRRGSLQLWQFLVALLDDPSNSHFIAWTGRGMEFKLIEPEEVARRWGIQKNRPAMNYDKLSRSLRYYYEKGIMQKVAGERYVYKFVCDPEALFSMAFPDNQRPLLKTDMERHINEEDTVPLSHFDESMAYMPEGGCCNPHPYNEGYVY
Procedure, shortened: as §1

ERF = target: T6, ERF (Homo sapiens, UniProt P50548 1-548); conditions: protein: recombinant; tags: N-terminal GST; dsDNA, one strand shown
T6 sequence: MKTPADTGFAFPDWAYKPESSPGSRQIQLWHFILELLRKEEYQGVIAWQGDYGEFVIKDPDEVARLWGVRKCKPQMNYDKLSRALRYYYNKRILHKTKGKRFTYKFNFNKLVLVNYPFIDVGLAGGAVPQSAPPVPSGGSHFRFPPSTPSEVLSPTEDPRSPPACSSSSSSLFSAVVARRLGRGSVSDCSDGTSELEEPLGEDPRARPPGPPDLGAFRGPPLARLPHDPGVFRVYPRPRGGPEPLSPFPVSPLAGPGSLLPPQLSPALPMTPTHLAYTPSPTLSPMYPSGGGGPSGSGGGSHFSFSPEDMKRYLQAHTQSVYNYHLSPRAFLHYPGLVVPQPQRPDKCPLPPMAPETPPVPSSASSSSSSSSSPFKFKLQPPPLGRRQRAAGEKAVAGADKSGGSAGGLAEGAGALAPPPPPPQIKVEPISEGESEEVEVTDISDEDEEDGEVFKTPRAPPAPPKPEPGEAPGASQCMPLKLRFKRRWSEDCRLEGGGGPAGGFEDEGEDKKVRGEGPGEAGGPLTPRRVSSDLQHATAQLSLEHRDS
Procedure, shortened: as §1

ETV3L = target: T7, ETV3L (Homo sapiens, UniProt Q6ZN32 1-361); conditions: protein: recombinant; tags: N-terminal GST; dsDNA, one strand shown
T7 sequence: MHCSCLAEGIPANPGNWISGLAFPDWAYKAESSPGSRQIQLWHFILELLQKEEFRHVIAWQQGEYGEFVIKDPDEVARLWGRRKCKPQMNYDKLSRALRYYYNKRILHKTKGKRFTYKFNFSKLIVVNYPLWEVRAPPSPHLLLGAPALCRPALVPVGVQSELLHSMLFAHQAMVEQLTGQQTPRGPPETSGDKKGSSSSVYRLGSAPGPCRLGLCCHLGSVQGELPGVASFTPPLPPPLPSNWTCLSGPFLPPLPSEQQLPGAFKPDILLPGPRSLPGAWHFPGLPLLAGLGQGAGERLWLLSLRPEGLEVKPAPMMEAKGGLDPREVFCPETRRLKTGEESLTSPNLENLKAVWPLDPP
Procedure, shortened: as §1

ETS2 = target: T8, ETS2 (Homo sapiens, UniProt P15036 1-469); conditions: protein: recombinant; tags: N-terminal GST; dsDNA, one strand shown
T8 sequence: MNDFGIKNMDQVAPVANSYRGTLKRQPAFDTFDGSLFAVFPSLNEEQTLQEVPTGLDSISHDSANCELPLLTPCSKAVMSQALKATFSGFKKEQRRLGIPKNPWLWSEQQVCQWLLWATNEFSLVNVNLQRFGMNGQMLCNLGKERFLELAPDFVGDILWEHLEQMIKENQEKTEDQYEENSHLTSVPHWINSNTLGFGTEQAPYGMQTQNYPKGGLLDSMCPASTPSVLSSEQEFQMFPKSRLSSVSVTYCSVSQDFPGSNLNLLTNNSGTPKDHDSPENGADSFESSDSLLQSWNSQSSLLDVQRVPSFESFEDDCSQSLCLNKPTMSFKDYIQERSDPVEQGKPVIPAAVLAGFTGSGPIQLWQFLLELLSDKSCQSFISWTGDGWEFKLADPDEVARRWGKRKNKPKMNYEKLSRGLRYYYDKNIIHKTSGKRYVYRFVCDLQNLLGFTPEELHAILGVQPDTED
Procedure, shortened: as §1

SPDEF = target: T9, SPDEF (Homo sapiens, UniProt O95238 1-335); conditions: protein: recombinant; tags: N-terminal GST; dsDNA, one strand shown
T9 sequence: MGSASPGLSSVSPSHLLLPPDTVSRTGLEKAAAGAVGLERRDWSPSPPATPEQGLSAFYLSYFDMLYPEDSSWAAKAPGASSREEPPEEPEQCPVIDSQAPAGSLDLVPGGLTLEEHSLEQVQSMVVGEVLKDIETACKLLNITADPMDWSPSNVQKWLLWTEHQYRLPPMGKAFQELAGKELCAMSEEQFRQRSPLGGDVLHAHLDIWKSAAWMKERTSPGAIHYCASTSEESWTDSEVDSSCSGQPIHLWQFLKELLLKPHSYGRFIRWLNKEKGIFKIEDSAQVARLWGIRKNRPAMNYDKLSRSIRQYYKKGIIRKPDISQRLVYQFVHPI
Procedure, shortened: as §1

ETV7 = target: T10, ETV7 (Homo sapiens, UniProt Q9Y603 1-341); conditions: protein: recombinant; tags: N-terminal GST; dsDNA, one strand shown
T10 sequence: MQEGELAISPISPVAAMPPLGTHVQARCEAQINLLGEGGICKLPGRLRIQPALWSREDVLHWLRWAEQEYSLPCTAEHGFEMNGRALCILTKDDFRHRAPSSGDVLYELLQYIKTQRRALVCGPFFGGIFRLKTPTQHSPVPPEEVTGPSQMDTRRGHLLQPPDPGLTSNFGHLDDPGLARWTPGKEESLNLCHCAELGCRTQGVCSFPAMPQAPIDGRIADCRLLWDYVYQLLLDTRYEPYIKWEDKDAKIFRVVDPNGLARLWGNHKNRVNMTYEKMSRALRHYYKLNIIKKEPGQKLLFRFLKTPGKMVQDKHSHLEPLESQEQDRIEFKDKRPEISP
Procedure, shortened: as §1

ELF5 = target: T11, ELF5 (Homo sapiens, UniProt Q9UKW6-2 1-255); conditions: protein: recombinant; tags: N-terminal GST; dsDNA, one strand shown
T11 sequence: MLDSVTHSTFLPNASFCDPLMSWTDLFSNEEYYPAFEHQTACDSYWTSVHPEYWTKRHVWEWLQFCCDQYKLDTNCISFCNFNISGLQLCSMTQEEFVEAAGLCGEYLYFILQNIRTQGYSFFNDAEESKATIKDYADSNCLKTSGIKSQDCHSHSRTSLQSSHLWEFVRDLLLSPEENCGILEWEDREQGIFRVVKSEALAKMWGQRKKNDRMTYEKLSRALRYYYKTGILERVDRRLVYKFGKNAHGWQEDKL
Procedure, shortened: as §1

ETV3 = target: T12, ETV3 (Homo sapiens, UniProt P41162-2 1-143); conditions: protein: recombinant; tags: N-terminal GST; dsDNA, one strand shown
T12 sequence: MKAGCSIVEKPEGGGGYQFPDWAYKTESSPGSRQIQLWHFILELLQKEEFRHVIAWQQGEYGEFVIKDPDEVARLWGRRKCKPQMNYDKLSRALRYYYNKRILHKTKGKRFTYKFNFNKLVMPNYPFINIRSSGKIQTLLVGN
Procedure, shortened: as §1

ETV6 = ETV6 (Homo sapiens, UniProt P41212 1-452); conditions: protein: recombinant; tags: N-terminal GST; dsDNA, one strand shown
Sequence of ETV6 (P41212 whole entry): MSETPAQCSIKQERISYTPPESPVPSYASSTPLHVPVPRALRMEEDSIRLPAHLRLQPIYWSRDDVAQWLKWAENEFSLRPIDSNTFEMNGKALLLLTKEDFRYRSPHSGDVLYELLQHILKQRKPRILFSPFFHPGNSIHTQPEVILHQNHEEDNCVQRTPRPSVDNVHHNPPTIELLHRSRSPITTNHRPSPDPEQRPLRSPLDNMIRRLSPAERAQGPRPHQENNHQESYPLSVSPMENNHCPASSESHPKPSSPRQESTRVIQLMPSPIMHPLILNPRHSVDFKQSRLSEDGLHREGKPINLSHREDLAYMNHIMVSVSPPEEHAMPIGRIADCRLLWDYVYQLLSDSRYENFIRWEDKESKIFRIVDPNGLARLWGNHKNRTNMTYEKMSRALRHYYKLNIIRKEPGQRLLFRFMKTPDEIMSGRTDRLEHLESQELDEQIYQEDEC
Procedure, shortened: as §1

Row | Sequence | binding signal (FEV) | binding signal (ETV5) | binding signal (HSF1) | binding signal (SPIC) | binding signal (ELF4) | binding signal (ELK4) | binding signal (ETV2) | binding signal (ELF3) | binding signal (ETV1) | binding signal (ERF) | binding signal (ETV3L) | binding signal (ETS2) | binding signal (SPDEF) | binding signal (ETV7) | binding signal (ELF5) | binding signal (ETV3) | binding signal (ETV6)
1 | TGAAAC | 1.31 fold enrichment (6-mer frequency, TF over GST control) | 1.33 fold enrichment (6-mer frequency, TF over GST control) | 1.13 fold enrichment (6-mer frequency, TF over GST control) | 1.27 fold enrichment (6-mer frequency, TF over GST control) | 1.27 fold enrichment (6-mer frequency, TF over GST control) | 1.18 fold enrichment (6-mer frequency, TF over GST control) | 1.4 fold enrichment (6-mer frequency, TF over GST control) | 1.42 fold enrichment (6-mer frequency, TF over GST control) | 1.27 fold enrichment (6-mer frequency, TF over GST control) | 1.17 fold enrichment (6-mer frequency, TF over GST control) | 1.17 fold enrichment (6-mer frequency, TF over GST control) | 1.3 fold enrichment (6-mer frequency, TF over GST control) | 1.28 fold enrichment (6-mer frequency, TF over GST control) | 1.28 fold enrichment (6-mer frequency, TF over GST control) | 1.15 fold enrichment (6-mer frequency, TF over GST control) | 1.28 fold enrichment (6-mer frequency, TF over GST control) | 1.13 fold enrichment (6-mer frequency, TF over GST control)
2 | GTAACT | 1.18 fold enrichment (6-mer frequency, TF over GST control) | 1.21 fold enrichment (6-mer frequency, TF over GST control) | 1.02 fold enrichment (6-mer frequency, TF over GST control) | 1.37 fold enrichment (6-mer frequency, TF over GST control) | 1.27 fold enrichment (6-mer frequency, TF over GST control) | 1.26 fold enrichment (6-mer frequency, TF over GST control) | 1.2 fold enrichment (6-mer frequency, TF over GST control) | 1.16 fold enrichment (6-mer frequency, TF over GST control) | 1.16 fold enrichment (6-mer frequency, TF over GST control) | 1.22 fold enrichment (6-mer frequency, TF over GST control) | 1.28 fold enrichment (6-mer frequency, TF over GST control) | 1.25 fold enrichment (6-mer frequency, TF over GST control) | 1.2 fold enrichment (6-mer frequency, TF over GST control) | 1.12 fold enrichment (6-mer frequency, TF over GST control) | 1.24 fold enrichment (6-mer frequency, TF over GST control) | 1.25 fold enrichment (6-mer frequency, TF over GST control) | 1.25 fold enrichment (6-mer frequency, TF over GST control)
